The results in this text go back to PubChem BioAssay AID2174 (The Scripps Research Institute Molecular Screening Center, 2009).

Hit rate of the full screen: of about 320,000 compounds, about 500 (0.16%) were called active. This is one part of a sample in which actives are shown more often than they occur. Unmarked numbers belong to inactive results.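 How the source made its calls: active means inhibition above the mean of all tested compounds plus 3 SD, set per campaign (cut at about 14% in these data); inactive means the rest.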

Acyl-protein thioesterase 1 (Homo sapiens), sequence (O75608 whole entry, looked up): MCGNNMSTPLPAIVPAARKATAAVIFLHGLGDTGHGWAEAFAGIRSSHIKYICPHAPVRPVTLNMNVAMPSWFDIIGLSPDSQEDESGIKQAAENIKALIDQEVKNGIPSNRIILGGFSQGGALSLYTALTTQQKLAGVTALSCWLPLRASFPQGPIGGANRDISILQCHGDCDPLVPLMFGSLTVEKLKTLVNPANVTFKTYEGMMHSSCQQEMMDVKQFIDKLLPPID

This assay concerns the target Acyl-protein thioesterase 1 (Homo sapiens) (UniProt O75608). The assay is described as follows: inhibition of human lysophospholipase 1 – biochemical, fluorescence polarization, FP-Rh probe ABPP, counter-screen for PME1 inhibitor project, primary screen (AID 2174).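 Further: inhibitors block serine hydrolase probe labeling of LYPLA1 so polarization falls; 0% = enzyme with DMSO and 100% = wells lacking LYPLA1.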 The following applies: recombinant LYPLA1, FP-Rh probe fluorescence polarization; at 5.9 µM; stronger effect = higher value.
As to `CCOC(=O)C1(CC2CCCCO2)CCN(Cc2nc(-c3cccs3)oc2C)CC1` (configuration not stated), the inhibition was -3.08%.

On to `COC(=O)c1sc(=S)n(-c2ccc(Cl)cc2)c1C`, for which the inhibition was 0.52%.

On to `Cc1cccc(N2CCN(C(=O)CN(C)S(=O)(=O)c3ccc4c(c3)CCC(=O)N4)CC2)c1C`, for which the inhibition is 16.5% (active).

As for `CCCCn1c(N)c(N(CCC(C)C)C(=O)CC2OC(=O)c3ccccc32)c(=O)[nH]c1=O` (configuration not stated), the inhibition was 16.4% (active).

Consider `COc1ccc2c(c1)OC(O)(C(F)(F)C(F)F)CC2=O` (configuration not stated), for which the inhibition was 0.29%.

Turning to `CCN(Cc1ccccc1)S(=O)(=O)c1cc(C(=O)O)ccc1OC`, the inhibition is -4.32%.

Regarding `COc1cccc(OC)c1C(=O)NC(=S)Nc1ccc(N2CCOCC2)c(Cl)c1`, the inhibition was -4.94%.

With `COc1ccc(/C=C2\CCCC3C2=NN(C(=O)c2scnc2C)C3c2ccc(OC)cc2)cc1` (configuration not stated), the inhibition is -3.35%.

Consider `CCOc1ccc2ccccc2c1/C=N/NC(=O)c1c(C)cc(C)[nH]c1=O`, for which the inhibition was -5.43%.

Turning to `O=C(Nc1nnc(C2COc3ccccc3O2)o1)c1ccc(F)cc1` (configuration not stated), the inhibition was -3.93%.

For `COc1ccc(CCNC(=O)CSc2nc(-c3ccc(OC)c(OC)c3)ccc2C#N)cc1`, the inhibition was -12.1%.

As for `CCC(Cc1ccccc1)NC(=O)C1CCCCC1` (configuration not stated), the inhibition is -0.48%.

As for `COCCCN(C(=O)CSCc1ccc(C)cc1)c1c(N)n(Cc2ccccc2)c(=O)[nH]c1=O`, the inhibition is -5.33%.

For the molecule `CC1Cn2c(nnc2-c2cccs2)S1` (configuration not stated), the inhibition was -1.86%.

As for `CCOc1ccc(N2CC(C(=O)NCCN3C(=O)S/C(=C\c4cccnc4)C3=O)CC2=O)cc1` (configuration not stated), the inhibition was 7.93%.

On to `Cc1ccc(CNC(=O)CCNS(=O)(=O)c2ccc(Br)s2)cc1`, for which the inhibition is 0.04%.

Regarding `O=C(Nc1cccc(Cl)c1)c1cncn1-c1ccc(F)cc1`, the inhibition was -4.38%.

Consider `CCCCc1nc2cc(C(=O)N3CCCCC3CCO)ccc2o1` (configuration not stated), for which the inhibition was -0.28%.

For `O=C1COc2ccc(NC(=O)N3CCN(c4ccc(F)cc4)CC3)cc2N1`, the inhibition was -0.21%.

As to `Cc1cc(C)c2c(n1)sc1c(=O)n(-c3ccccc3)c(=O)[nH]c12`, the inhibition is -3.16%.

Take `CC(=O)N1CCN(C(=O)c2cc(-c3ccc(Cl)s3)nc3ccccc23)CC1`: the inhibition was -4.07%.

Consider `CCc1c(SCCC(=O)O)nc2ccccc2c1C`, for which the inhibition is 2.67%.

With `CC(C)CCNC(=O)CCNS(=O)(=O)c1ccc(Cl)cc1`, the inhibition is -1.02%.

Take `CCNc1ccc(C(=O)OCC(=O)N2c3ccccc3NC(=O)C2(C)C)cc1[N+](=O)[O-]`: the inhibition is 2.28%.

For `O=C(NCc1ccccc1Cl)C1CCN(c2ncnc3c2nc2n3CCCCC2)CC1`, the inhibition is 3.58%.

Consider `CC[N+](C)(CC)CCC[n+]1c(-c2ccccc2)c2cc(N)ccc2c2ccc(N)cc21`, for which the inhibition is 60.1% (active).

On to `O=C(Cc1ccccc1F)NC1CCSc2ccccc21` (configuration not stated), for which the inhibition was -2.96%.

In the case of `O=S(=O)(NCCCN1CCOCC1)c1ccc(F)c(Cl)c1`, the inhibition is 2.43%.

As for `O=C(CC1Nc2ccccc2NC1=O)Nc1ccccc1` (configuration not stated), the inhibition is -11.2%.

`CCc1noc(C)c1C(=O)N1CCN(S(=O)(=O)c2cccc(C(F)(F)F)c2)CC1`: the inhibition is -4.37%.

As to `O=C(c1ccco1)N1CCN(CC(=O)N(C2CCCCC2)C2CCS(=O)(=O)C2)CC1` (configuration not stated), the inhibition is 5.75%.

As to `Cc1ccc(N2CCN(C3=NC(=O)/C(=C\c4cccs4)S3)CC2)cc1`, the inhibition was 29% (active).

For the molecule `CCOc1ccc(C(=O)NC(=S)Nc2ccc(NC(=O)C(C)C)cc2)cc1[N+](=O)[O-]`, the inhibition was 2.01%.

Turning to `CCn1cc(-c2cc(C(=O)O)on2)c(C)n1`, the inhibition is -0.98%.

For `CC1=C(C)C(=O)OC(C(C)C2CCC3C4CC=C5CC(OC6OC(COC7OC(CO)C(O)C(O)C7O)C(O)C(O)C6O)CC(O)C5(C)C4CCC23C)C1` (configuration not stated), the inhibition was -11.7%.

Consider `CN1CCN(C(=O)N2c3ccccc3CCc3ccccc32)CC1`, for which the inhibition was 3.26%.

Consider `COc1ccc(/C=C(\NC(=O)c2ccccc2)C(=O)NCCN2CCOCC2)cc1OC`, for which the inhibition is -3.08%.

With `O=C(c1ccc(Br)o1)N1CCN(CCOc2ccccc2)CC1`, the inhibition was 2.69%.

As for `CCOc1ccc(N(CC(=O)NCCc2ccc(OC)cc2)S(C)(=O)=O)cc1`, the inhibition is 1.18%.

Consider `O=C1NC2(CCCCCC2)C(=O)N1CCS(=O)(=O)Oc1ccccc1`, for which the inhibition is -0.42%.

Regarding `CC1CCCCC1NC(=O)NC(=O)COC(=O)C1=NN(c2ccccc2)C(=O)CC1` (configuration not stated), the inhibition was -3.28%.

Turning to `CCCCCCNCCn1cnc2c(N)ncnc21`, the inhibition was -4.2%.

For `CCOc1ccc(C(=O)NCC(=O)N2CCN(c3ccc(C(F)(F)F)cn3)CC2)cc1`, the inhibition is 2.56%.

As for `CCOC(=O)/C(=N\Nc1ccccc1Cl)N(C)C1CCS(=O)(=O)C1` (configuration not stated), the inhibition was 6.62%.

Consider `O=C(O)CSc1nccn1-c1cccc(Cl)c1`, for which the inhibition is -1.21%.

For `COc1cccc(NC(=O)N2CCCC2C(=O)NC2CCCCC2)c1` (configuration not stated), the inhibition was 15.1% (active).

Regarding `CCCCn1c(N)c(N(CC(C)C)C(=O)CN(C)S(=O)(=O)c2ccc(F)cc2)c(=O)[nH]c1=O`, the inhibition is -3.12%.

Consider `O=C(N/C(=C\c1ccc(F)cc1)C(=O)N1CCCCCC1)c1ccccc1`, for which the inhibition is -1.76%.

On to `O=C(CCCn1c(SCC(=O)c2ccccc2)nc2ccccc2c1=O)NCC1CCCO1` (configuration not stated), for which the inhibition was 2.13%.

As for `Cn1c(=O)c2c(nc(N/N=C/c3cccs3)n2Cc2ccc(Br)cc2)n(C)c1=O`, the inhibition was 4.08%.

For `CC(Oc1ccc(F)cc1)C(=O)N1CCN(c2ncccn2)CC1` (configuration not stated), the inhibition is -4.75%.

For `CC(=O)Nc1ccc(C(=O)N(C2=NC(C)CS2)c2ccc(Cl)cc2)cc1` (configuration not stated), the inhibition was -16.3%.

Consider `O=c1c(-c2cccc(Cl)c2)c[nH]n1-c1ccccc1`, for which the inhibition was -3.25%.

Regarding `Cc1ccccc1Nc1nc(N)nc(CSc2ccccc2)n1`, the inhibition was -4.27%.

`COc1ccc(C2C(C#N)=C(N)Oc3n[nH]c(C)c32)cc1CN1CCN(c2ccc(F)cc2)CC1` (configuration not stated): the inhibition was -1.23%.

Turning to `O=C(NC1CC1)C1=C[C@H](c2c[nH]c3ccccc23)C[C@H](OCc2ccc(CO)cc2)O1`, the inhibition is 0.98%.

For `O=c1[nH]n(-c2cccc(Cl)c2)c2ncccc12`, the inhibition is 29.8% (active).

As for `CCOC(=O)c1c(/N=C/c2cc(C)ccc2O)sc2c1CCC2`, the inhibition was -3.88%.

As for `CC1(C)OC(=O)C(=CNC(CO)C(=O)O)C(=O)O1` (configuration not stated), the inhibition was -1.91%.

In the case of `Cc1cc(OCC(=O)N2CCN(c3ncccn3)CC2)ccc1Cl`, the inhibition is -2.47%.

With `COc1ccc(/C=C/c2noc(-c3ccccc3OC(C)=O)n2)cc1`, the inhibition is -1.21%.

`O=C(CN1CCN(c2cccc(Cl)c2)CC1)Nc1ccc(S(=O)(=O)N2CCOCC2)cc1`: the inhibition was 18.1% (active).

`Cc1ccc(C2=NN(C)c3nc4ccccc4n3C2)cc1`: the inhibition is -2.83%.

With `CC(C)(CNC(=O)CNC(=O)C1CCCCC1)N1CCOCC1`, the inhibition was -3.79%.

Turning to `Cc1cccc(N2CCC(NCc3c(C(=O)N4CCCCC4)nc4c(C)cccn34)CC2)c1`, the inhibition is 0.61%.

In the case of `Cc1ccc(NC(=O)NNC(=O)c2sccc2-n2cccc2)cc1`, the inhibition was -1.32%.

For `CN(CCOc1ccccc1)C(=O)c1cc(COc2c(F)cccc2F)on1`, the inhibition was 17.4% (active).

For the molecule `CCOc1ccc(S(=O)(=O)N/N=C(\C)c2ccc(Cl)c(Cl)c2Cl)cc1`, the inhibition was 0.76%.

As to `COc1ccc(CCNC(=O)c2ccc3c(c2)NC(=O)C(N2CCOCC2)S3)cc1OC` (configuration not stated), the inhibition was -0.92%.

For the molecule `C/C(Cn1nnc2ccccc21)=N\OC(=O)c1cc(F)c(F)cc1Cl`, the inhibition was -3.21%.

Regarding `COC(=O)C1=C(C(=O)OC)[C@@H]2N(C)c3ccccc3[C@@]23C[C@@H](C(=O)OC)N(C(C)=O)C3=N1`, the inhibition was -0.85%.

As for `CCN(CC)C(=O)CSc1ncnc2c1cnn2-c1ccccc1`, the inhibition is -1.45%.

As for `CC(C)c1ccc(S(=O)(=O)N2CCN(C(=O)CN3C(=O)NC(C)(c4ccccc4)C3=O)CC2)cc1` (configuration not stated), the inhibition is 0.26%.

Regarding `O=C(CSc1nnc(-c2ccoc2)o1)N1CCOCC1`, the inhibition was -2.17%.

As for `O=C(CCCn1c(=O)c2sccc2n(CC(=O)NCC2CCCO2)c1=O)NCc1ccco1` (configuration not stated), the inhibition was 4.84%.

For the molecule `CCN1CCN(CCNC(=O)c2ccc3c(c2)NC(=O)/C(=C\c2ccc(OC)c(OC)c2)S3)CC1`, the inhibition was 24.7% (active).

Consider `CCOC(=O)c1cc2cc(-c3c(C(=O)OCC)oc4cc(O)cc(O)c4c3=O)ccc2o1`, for which the inhibition is 9.58%.

For `O=C(COc1ccc(Cl)cc1)N1CCN(c2cccc(C(F)(F)F)c2)CC1`, the inhibition is 20.5% (active).

On to `COc1cccc(NC(=O)C2CCCN2C(=O)OCc2ccccc2)c1` (configuration not stated), for which the inhibition was 1.14%.

As for `CC(CC(=O)C1C(C)C=CCC1(C)C)NNC(N)=O` (configuration not stated), the inhibition is 0.24%.

With `CCOC(=O)Cc1csc(NC(=O)CN(C)S(=O)(=O)c2ccc3c(c2)CCC(=O)N3)n1`, the inhibition is -0.84%.

Take `O=C(O)CCS(=O)(=O)c1ccc(-c2ccccc2)cc1`: the inhibition is -0.07%.

As to `COc1cccc(NC(=O)N2C3CCCC2CC(NC(C)=O)C3)c1` (configuration not stated), the inhibition is -0.11%.

In the case of `Cc1cccc(N2CCN(C(=O)CCS(=O)(=O)c3ccc4c(c3)NC(=O)C(C)S4)CC2)c1C` (configuration not stated), the inhibition is 2.02%.

With `Cc1ccc(OCC(=O)Oc2ccccc2[N+](=O)[O-])cc1`, the inhibition was 1.05%.

Turning to `O=C(CSc1nc2ccccc2c(=O)n1-c1ccc(F)cc1)NC1CC1`, the inhibition is 0.87%.

Turning to `Cc1ccc(N2CCN(/N=C/c3cccs3)CC2)cc1`, the inhibition was 2.05%.
